Measured values from PubChem BioAssay.
The source made the active and inactive calls.

Legend:
[1] = anti-His antibody binders, primary screen, artefact control for SMM control protein annotation, biochemical, small-molecule microarray, 635 nm fluorescence (AID 1128); details: anti-His Alexa647 antibody binding, higher = more signal;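 also: score merges feature fluorescence with signal-to-noise for each printed compound spot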
[2] = test system: Human papillomavirus type 1a E7 protein (residues 1-88); assay: HPV1a E7 small-molecule binders, primary screen, biochemical, small-molecule microarray, residues 1-88, 635 nm (AID 1129); details: small-molecule microarray binding, fluorescence 635 nm; higher = more signal
[3] = biological target: Focal adhesion kinase 1 (Homo sapiens) (UniProt Q05397); assay: small-molecule microarray binders of FAK, primary screen, biochemical, 635/667 nm fluorescence, BSA, DTT (AID 1130); details: PTK2 binding, 635 nm fluorescence, higher = more signal;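 also: composite of spot emission at 667 nm and signal to noise over triplicate slides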
[4] = test system: Fibrinogen (Alexa647-labelled); assay: fibrinogen binders on compound microarrays, profiling panel, artefact control for SMM control-protein annotation, biochemical, small-molecule microarray, 635/667 nm fluorescence (AID 1131); details: fibrinogen-A647 binding fluorescence, higher = more signal;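 also: z-score merges 667 nm fluorescence with per-spot signal-to-noise over triplicate slides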
[5] = biological target: Follistatin (Homo sapiens) (UniProt P19883); assay: follistatin binders on small-molecule microarrays, primary screen, biochemical, small-molecule microarray, 635/667 nm fluorescence (AID 1132); details: FST binding, 635 nm fluorescence, higher = more signal
[6] = biological target: Fibroblast growth factor 2 (Homo sapiens) (UniProt P09038); assay: FGF2 binders on small-molecule microarrays, primary screen, biochemical, small-molecule microarray, 635/667 nm fluorescence (AID 1133); details: small-molecule microarray binding, FGF2, fluorescence 635/667; higher = more signal
[7] = mitochondrial membrane potential change in A549 cells, profiling panel, cell-based, JC-1 fluorescence, basal, 24 h, 100 nL (AID 1138); details: higher = more signal;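 also: A549 lung adenocarcinoma cells under basal conditions with no added stimulus; test concentration not given here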
Lefty1 = Lefty1 binders on small-molecule microarrays, primary screen, biochemical, small-molecule microarray, 635/667 nm fluorescence (AID 1139); details: small-molecule microarray binding, fluorescence 635/667; higher = more signal
[8] = test system: wheat germ agglutinin (Triticum aestivum), Alexa647-labelled; assay: wheat germ agglutinin binders on compound microarrays, profiling panel, artefact control for SMM control-protein annotation, biochemical, small-molecule microarray, 635/667 nm fluorescence (AID 1140); details: WGA-A647 binding, 635 nm fluorescence, higher = more signal;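 also: score merges 667 nm feature emission with signal to noise over triplicate slides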
[9] = biological target: Luciferin 4-monooxygenase (Photinus pyralis) (UniProt P08659); assay: firefly luciferase enzyme inhibitors, primary screen, biochemical, luminescence, purified enzyme, 2006 set (AID 1141); details: SteadyGlo luminescence, 30 min, higher = more signal, called active from +8 up or from −8 down;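 also: cell-free assay with purified firefly luciferase at 100 ng per well in PBS; test concentration not given here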
Chain of Luciferin 4-monooxygenase (Photinus pyralis) (P08659 whole entry, looked up): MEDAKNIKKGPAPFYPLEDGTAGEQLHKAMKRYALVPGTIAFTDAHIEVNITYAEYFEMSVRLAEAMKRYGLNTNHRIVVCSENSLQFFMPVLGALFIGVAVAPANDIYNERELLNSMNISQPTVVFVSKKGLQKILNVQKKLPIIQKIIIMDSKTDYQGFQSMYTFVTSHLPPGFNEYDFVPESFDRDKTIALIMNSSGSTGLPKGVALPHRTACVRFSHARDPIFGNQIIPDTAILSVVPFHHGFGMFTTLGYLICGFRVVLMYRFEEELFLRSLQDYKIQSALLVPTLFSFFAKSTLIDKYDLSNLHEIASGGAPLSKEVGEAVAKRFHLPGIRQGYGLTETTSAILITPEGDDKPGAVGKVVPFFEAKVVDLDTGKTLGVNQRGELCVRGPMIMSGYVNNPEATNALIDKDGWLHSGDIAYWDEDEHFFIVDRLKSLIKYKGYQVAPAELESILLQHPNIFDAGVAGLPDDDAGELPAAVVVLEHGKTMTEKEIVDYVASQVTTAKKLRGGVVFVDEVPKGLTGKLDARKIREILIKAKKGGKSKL

Chain of Focal adhesion kinase 1 (Homo sapiens) (Q05397 whole entry, looked up): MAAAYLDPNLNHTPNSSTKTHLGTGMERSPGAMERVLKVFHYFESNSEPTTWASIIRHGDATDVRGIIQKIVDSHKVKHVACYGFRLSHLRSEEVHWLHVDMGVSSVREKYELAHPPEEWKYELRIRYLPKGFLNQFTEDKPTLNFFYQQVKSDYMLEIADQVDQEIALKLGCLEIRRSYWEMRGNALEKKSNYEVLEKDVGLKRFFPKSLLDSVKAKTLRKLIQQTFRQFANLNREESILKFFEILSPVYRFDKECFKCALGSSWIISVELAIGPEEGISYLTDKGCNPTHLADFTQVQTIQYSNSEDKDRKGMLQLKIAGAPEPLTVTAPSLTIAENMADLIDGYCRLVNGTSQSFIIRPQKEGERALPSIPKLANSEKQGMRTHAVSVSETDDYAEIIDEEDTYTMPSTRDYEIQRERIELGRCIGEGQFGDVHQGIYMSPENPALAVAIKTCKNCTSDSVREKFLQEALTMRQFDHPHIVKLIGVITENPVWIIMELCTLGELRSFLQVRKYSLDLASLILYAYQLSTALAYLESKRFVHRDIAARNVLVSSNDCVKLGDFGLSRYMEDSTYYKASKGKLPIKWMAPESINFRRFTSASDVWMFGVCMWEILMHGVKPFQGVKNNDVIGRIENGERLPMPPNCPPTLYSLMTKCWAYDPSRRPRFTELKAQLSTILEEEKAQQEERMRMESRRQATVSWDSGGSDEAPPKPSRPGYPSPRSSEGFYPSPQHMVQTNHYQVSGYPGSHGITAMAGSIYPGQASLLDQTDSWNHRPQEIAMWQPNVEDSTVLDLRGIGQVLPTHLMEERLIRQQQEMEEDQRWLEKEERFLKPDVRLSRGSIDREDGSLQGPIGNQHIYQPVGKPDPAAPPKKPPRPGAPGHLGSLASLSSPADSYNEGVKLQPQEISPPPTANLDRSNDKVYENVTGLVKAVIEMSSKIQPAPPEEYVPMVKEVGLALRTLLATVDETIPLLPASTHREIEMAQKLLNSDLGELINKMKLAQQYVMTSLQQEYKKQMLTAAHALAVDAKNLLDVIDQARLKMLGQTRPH
Chain of Fibroblast growth factor 2 (Homo sapiens) (P09038 whole entry, looked up): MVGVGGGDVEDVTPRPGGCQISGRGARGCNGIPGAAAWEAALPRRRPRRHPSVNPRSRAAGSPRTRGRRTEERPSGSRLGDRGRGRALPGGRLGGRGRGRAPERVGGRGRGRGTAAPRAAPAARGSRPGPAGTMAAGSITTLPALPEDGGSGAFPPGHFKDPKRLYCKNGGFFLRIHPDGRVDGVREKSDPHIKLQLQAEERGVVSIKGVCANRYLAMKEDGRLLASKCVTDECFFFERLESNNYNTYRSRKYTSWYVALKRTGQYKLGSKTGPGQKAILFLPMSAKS
Chain of Follistatin (Homo sapiens) (P19883 whole entry, looked up): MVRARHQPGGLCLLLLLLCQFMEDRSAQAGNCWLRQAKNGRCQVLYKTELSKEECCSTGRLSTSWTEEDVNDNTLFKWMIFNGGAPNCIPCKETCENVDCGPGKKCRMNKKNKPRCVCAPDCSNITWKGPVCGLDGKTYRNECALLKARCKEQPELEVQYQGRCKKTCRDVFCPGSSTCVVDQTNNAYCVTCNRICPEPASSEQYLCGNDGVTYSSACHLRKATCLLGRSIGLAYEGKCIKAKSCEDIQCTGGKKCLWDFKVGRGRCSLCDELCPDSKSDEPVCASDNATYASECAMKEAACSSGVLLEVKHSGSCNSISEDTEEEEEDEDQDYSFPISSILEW

CC(CCN1CCc2nc(-c3ccccc3)c(-c3ccccc3)cc2C1)=NOC[C@@H](O)[C@H]1O[C@@H]2OC(C)(C)O[C@@H]2[C@H]1O
composite z-score [1]: 0.107 | composite z-score [2]: 0.94 | composite z-score [3]: 0.182 | composite z-score [4]: 0.925 | composite z-score [5]: 0.521 | composite z-score [6]: 0.409 | z-score [7]: 2.07 | composite z-score (Lefty1): 1.07 | composite z-score [8]: 0.393 | z-score [9]: -0.116 (inactive)

CCOC(=O)[C@H](CC(C)C)NC(=O)CCC1CC(OC(=O)NCc2ccc3c(c2)OCO3)CC2(CCCC(COC(=O)NCC3CCCCC3)O2)O1 (stereo not given in full)
composite z-score [1]: 1.18 | composite z-score [2]: 0.939 | composite z-score [3]: -0.217 | composite z-score [4]: -0.195 | composite z-score [5]: 1.18 | composite z-score [6]: 0.928 | z-score [7]: 0.0853 | composite z-score (Lefty1): 1.63 | composite z-score [8]: 0.584 | z-score [9]: 0.885 (inactive)

CO[C@@H]1COC(=O)CC=C[C@H](C)[C@H](OC)COC(=O)[C@H](C)NC(=O)CC=C[C@H]1C
composite z-score [1]: -0.347 | composite z-score [2]: -1.35 | composite z-score [3]: -0.289 | composite z-score [4]: -0.394 | composite z-score [5]: 1.41 | composite z-score [6]: 0.628 | z-score [7]: 0.239 | composite z-score (Lefty1): 1.64 | composite z-score [8]: -0.54 | z-score [9]: -0.304 (inactive)

O=C(NN=C1C[C@@H](O)[C@@H](O)[C@@H]2[C@@H]3C(=O)N(Cc4ccccc4)C(=O)[C@@H]3CC[C@@H]12)OCc1ccccc1
composite z-score [1]: 0.298 | composite z-score [2]: -0.0375 | composite z-score [3]: -0.0741 | composite z-score [4]: 0.272 | composite z-score [5]: 0.165 | composite z-score [6]: 0.242 | z-score [7]: 0.257 | composite z-score (Lefty1): 0.321 | composite z-score [8]: -0.148 | z-score [9]: 0.472 (inactive)

CCc1cc2c(nc1CC)CCN(CCC(C)=NO[C@H](C)c1cn([C@@H]3COC[C@H]3O)nn1)C2
composite z-score [1]: -0.0963 | composite z-score [2]: -0.139 | composite z-score [3]: -0.162 | composite z-score [4]: 0.522 | composite z-score [5]: 0.523 | composite z-score [6]: 0.305 | z-score [7]: 0.537 | composite z-score (Lefty1): 0.204 | composite z-score [8]: 0.199 | z-score [9]: 0.221 (inactive)

CCCNC(=O)OC[C@H]1O[C@H](c2ccccc2)C=C[C@@H]1Oc1ccc(OC)cc1
composite z-score [1]: 0.98 | composite z-score [2]: 0.0455 | composite z-score [3]: -0.0038 | composite z-score [4]: 0.25 | composite z-score [5]: -0.143 | composite z-score [6]: -0.179 | z-score [7]: -0.388 | composite z-score (Lefty1): 0.212 | composite z-score [8]: -0.114 | z-score [9]: -0.533 (inactive)

O=C(NN=C1C[C@@H](O)[C@@H](O)[C@@H]2[C@@H]3C(=O)N(C[C@@H]4CCCO4)C(=O)[C@@H]3CC[C@@H]12)OCc1ccccc1
composite z-score [1]: -0.391 | composite z-score [2]: -0.645 | composite z-score [3]: -0.345 | composite z-score [4]: -0.545 | composite z-score [5]: 0.5 | composite z-score [6]: 0.23 | z-score [7]: 0.49 | composite z-score (Lefty1): 0.305 | composite z-score [8]: -0.248 | z-score [9]: -0.827 (inactive)

O=C(NN=C1C[C@@H](O)[C@@H](O)[C@@H]2[C@@H]3C(=O)N(C[C@@H]4CCCO4)C(=O)[C@@H]3CC[C@H]12)OCc1ccccc1
composite z-score [1]: -0.0516 | composite z-score [2]: 0.0327 | composite z-score [3]: -0.147 | composite z-score [4]: 0.271 | composite z-score [5]: -0.606 | composite z-score [6]: -0.183 | z-score [7]: -0.0539 | composite z-score (Lefty1): -0.793 | composite z-score [8]: 0.717 | z-score [9]: 0.304 (inactive)

CCOC(=O)[C@H](Cc1ccccc1)NC(=O)CCC1CC(OC(=O)NCCc2ccc(F)cc2)CC2(CCCC(COC(=O)NCc3ccccc3)O2)O1 (stereo not given in full)
composite z-score [1]: 0.704 | composite z-score [2]: 1.04 | composite z-score [3]: 0.254 | composite z-score [4]: 0.282 | composite z-score [5]: 0.63 | composite z-score [6]: 0.473 | z-score [7]: 0.216 | composite z-score (Lefty1): 0.833 | composite z-score [8]: 0.115 | z-score [9]: 0.877 (inactive)

COC(=O)CC=C[C@@H](C)[C@@H](C=NOC[C@H]1O[C@H](c2ccccc2)C=C[C@@H]1Oc1ccc(OC)cc1)NS(=O)(=O)c1ccc(C)cc1
composite z-score [1]: -1.16 | composite z-score [2]: -1.1 | composite z-score [3]: -0.217 | composite z-score [4]: -0.85 | composite z-score [5]: -1.04 | composite z-score [6]: -0.528 | z-score [7]: -0.173 | composite z-score (Lefty1): -1.11 | composite z-score [8]: -0.542 | z-score [9]: 0.847 (inactive)

CO[C@H]1COC(=O)[C@@H](C)COC(=O)[C@H](COCc2ccccc2)NC(=O)CC=C[C@H]1C
composite z-score [1]: -1.43 | composite z-score [2]: -1.02 | composite z-score [3]: -0.0555 | composite z-score [4]: -0.785 | composite z-score [5]: 1.36 | composite z-score [6]: 1.21 | z-score [7]: 0.844 | composite z-score (Lefty1): 1.09 | composite z-score [8]: -0.841 | z-score [9]: -0.949 (inactive)

C=Cc1ccc([C@H]2N[C@H](C(=O)O)CC[C@@H]2C)cc1
composite z-score [1]: 0.126 | composite z-score [2]: -1.47 | composite z-score [3]: -0.584 | composite z-score [4]: -0.719 | composite z-score [5]: 0.632 | composite z-score [6]: 0.486 | z-score [7]: 1.28 | composite z-score (Lefty1): 0.431 | composite z-score [8]: 0.388 | z-score [9]: -0.33 (inactive)

C[C@@H]1NC(=O)[C@@H](C)COC(=O)[C@H](C)NC(=O)[C@@H](C)COC1=O
composite z-score [1]: 1.08 | composite z-score [2]: 0.922 | composite z-score [3]: 0.0556 | composite z-score [4]: -0.0769 | composite z-score [5]: 0.172 | composite z-score [6]: 1.21 | z-score [7]: -0.323 | composite z-score (Lefty1): 0.389 | composite z-score [8]: -0.137 | z-score [9]: 0.254 (inactive)

CO[C@H]1COC(=O)CC=C[C@@H](C)[C@H](OC)COC(=O)[C@@H]2CCCN2C(=O)CC=C[C@@H]1C
composite z-score [1]: 0.118 | composite z-score [2]: -0.834 | composite z-score [3]: -0.145 | composite z-score [4]: -1.02 | composite z-score [5]: 1.39 | composite z-score [6]: 1.01 | z-score [7]: 0.0624 | composite z-score (Lefty1): 1.57 | composite z-score [8]: -0.483 | z-score [9]: -0.813 (inactive)

COCCNC(=O)OCC1CCCC2(CC(OC(=O)NCc3ccc4c(c3)OCO4)CC(CCC(=O)N[C@@H](C)C(=O)OC)O2)O1 (stereo not given in full)
composite z-score [1]: 0.721 | composite z-score [2]: 0.885 | composite z-score [3]: 0.136 | composite z-score [4]: 0.592 | composite z-score [5]: 0.752 | composite z-score [6]: 1.13 | z-score [7]: -0.397 | composite z-score (Lefty1): 1.3 | composite z-score [8]: 0.139 | z-score [9]: 0.89 (inactive)

CO[C@H]1COC(=O)[C@@H](C)COC(=O)[C@H](C)NC(=O)CC=C[C@H]1C
composite z-score [1]: -0.79 | composite z-score [2]: -0.764 | composite z-score [3]: -0.113 | composite z-score [4]: -0.47 | composite z-score [5]: 1.31 | composite z-score [6]: 0.871 | z-score [7]: 0.853 | composite z-score (Lefty1): 1.58 | composite z-score [8]: -0.379 | z-score [9]: -0.185 (inactive)

Cn1c(=O)n2n(c1=O)[C@H]1[C@H](O)[C@@H]3O[C@@H]3C(=NOCc3ccccc3)[C@H]1CC2
composite z-score [1]: 0.192 | composite z-score [2]: -0.624 | composite z-score [3]: 0.13 | composite z-score [4]: -0.867 | composite z-score [5]: -0.104 | composite z-score [6]: -0.478 | z-score [7]: 0.874 | composite z-score (Lefty1): 0.3 | composite z-score [8]: 0.349 | z-score [9]: -0.101 (inactive)

O=C1[C@H]2[C@H]3[C@H](O)[C@H](O)CC(=NOCc4ccccc4)[C@@H]3CC[C@H]2C(=O)N1Cc1ccc2c(c1)OCO2
composite z-score [1]: 0.0116 | composite z-score [2]: 0.316 | composite z-score [3]: 0.928 | composite z-score [4]: 0.866 | composite z-score [5]: 1.23 | composite z-score [6]: 0.319 | z-score [7]: -0.368 | composite z-score (Lefty1): 0.268 | composite z-score [8]: 0.261 | z-score [9]: 0.729 (inactive)

COC(=O)CC=C[C@@H](C)[C@@H](C=NO[C@H](C)c1cn([C@H](CO)Cc2ccccc2)nn1)OC
composite z-score [1]: 3.43 | composite z-score [2]: 0.544 | composite z-score [3]: -0.144 | composite z-score [4]: 0.236 | composite z-score [5]: 0.517 | composite z-score [6]: 0.827 | z-score [7]: -0.826 | composite z-score (Lefty1): 0.71 | composite z-score [8]: 0.268 | z-score [9]: -0.165 (inactive)

CC(CCN1CCCc2nc(C)c(C)cc21)=NOC(C)CN1CCCCc2nc(C)c(C)cc21 (stereo not given)
composite z-score [1]: 0.363 | composite z-score [2]: 1.2 | composite z-score [3]: 0.687 | composite z-score [4]: 0.567 | composite z-score [5]: 1.27 | composite z-score [6]: 0.785 | z-score [7]: 0.539 | composite z-score (Lefty1): 0.91 | composite z-score [8]: 0.829 | z-score [9]: -0.0922 (inactive)

CCOC(=O)C1=NO[C@]2(C=C(Br)C3(OCCCO3)[C@H]3O[C@H]32)C1
composite z-score [1]: -0.765 | composite z-score [2]: -0.57 | composite z-score [3]: -0.428 | composite z-score [4]: 0.185 | composite z-score [5]: -0.599 | composite z-score [6]: -0.285 | z-score [7]: -0.242 | composite z-score (Lefty1): -0.168 | composite z-score [8]: 0.513 | z-score [9]: 0.163 (inactive)

CO[C@@H]1COC(=O)[C@@H]2CCCN2C(=O)[C@@H](C)COC(=O)CC=C[C@H]1C
composite z-score [1]: 0.408 | composite z-score [2]: 0.923 | composite z-score [3]: -0.194 | composite z-score [4]: 0.527 | composite z-score [5]: 0.365 | composite z-score [6]: 1.51 | z-score [7]: -0.84 | composite z-score (Lefty1): 1.01 | composite z-score [8]: -0.0639 | z-score [9]: 1.48 (inactive)
